Source: PubChem (several laboratories)
The list is not random: actives were taken first. Their share in the collection is about 4.1%.
PfM18AAP inh: PfM18AAP inhibitors, malaria aminopeptidase, primary screen, biochemical, QFRET, recombinant enzyme; M18 aspartyl aminopeptidase (Plasmodium falciparum 3D7); H-Glu-NHMec fluorogenic cleavage; inhibition, % at 7.35 µM; hit rate 1.2% among 290,000;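 active means inhibition above the campaign mean inhibition over all tested compounds plus 3 SD, cut at about 28% in these data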;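 further: 0% = plate median of test compound wells and 100% = 2 mM ZnCl2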
IDE cell inh: human IDE inhibitors in live cells, primary screen, fluorescence polarization, HEK cells, FAbetaB substrate; Insulin-degrading enzyme (Homo sapiens), P14735; FAbetaB cleavage; inhibition, % at 5.59 µM; hit rate 0.41% among 320,000; AID 434962, 2010;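 active means percent inhibition above the average of all tested compounds plus 3 SD, set per screening campaign, cut at about 16% in these data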;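 further: IDE supplied by intact live HEK cells; FP after avidin binding of uncleaved biotin substrate so inhibition keeps polarization high; 0% = DMSO wells and 100% = 60 µM reference IDE inhibitor Ii1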
CaV13 FRET inh: Primary screen for inhibitors of IQ motif and Ca2+-dependent inactivation inhibitor domain binding in CACNA1D, Förster resonance energy transfer in living cells, …; HEK cells, CFP/YFP FRET ICDI-IQ, plate reader, 10 min; percent FRET-ratio fall versus neutral wells; inhibition, % at 12.3 µM; hit rate 0.098% among 340,000; AID 743397;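 active means mean replicate inhibition of at least 30% and at least 1% of replicates passing that level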;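 further: 0% = median of the neutral control wells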
ALR H2O2 inh: inhibitors of human ALR sulfhydryl oxidase, primary screen, biochemical, H2O2 detection, HRP-luminol luminescence, single point | inhibition, % (concentration not given with the values) | FAD-linked sulfhydryl oxidase ALR (Homo sapiens), P55789 | AID 485317, 2010 | purified ALR, DTT oxidation | hit rate 3.8% among 290,000;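 active means mean replicate inhibition above about 79%, with every replicate also reaching it, limit read from the data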
Target sequence (P55789 whole entry, looked up): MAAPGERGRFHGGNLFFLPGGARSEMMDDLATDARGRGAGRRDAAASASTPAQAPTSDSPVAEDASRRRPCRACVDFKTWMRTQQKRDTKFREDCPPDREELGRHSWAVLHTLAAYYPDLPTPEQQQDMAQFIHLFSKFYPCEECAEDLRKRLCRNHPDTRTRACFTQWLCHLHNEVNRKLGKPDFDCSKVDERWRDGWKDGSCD
IDE act: human IDE activators in live cells, primary screen, fluorescence polarization, HEK cells, FAbeta-B substrate. Insulin-degrading enzyme (Homo sapiens), P14735. FAbeta-B cleavage; 0% vehicle, 100% cell-free pure enzyme wells. activation, % at 5.96 µM. hit rate 0.073% among 340,000;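 active means activation above the mean of all tested compounds plus 3 SD, set per screening campaign, cut at about 17% in these data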
PolyA inh: polyadenylation inhibitors in yeast reporter cells, primary screen, luminescence, S. cerevisiae | S. cerevisiae SKY197-pL101 polyadenylation reporter, beta-gal luminescence; efflux-impaired pdr1/pdr3 knockout yeast; score 100 = 6 SD above DMSO | activity score, % at 12 µM | hit rate 0.02% among 300,000 | AID 1875, 2009;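 active means lowest replicate activity score at least 50, where 100 means six control SD above control mean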;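 further: yeast exposed to compound for 9 h at 30 °C; higher score means more reporter readthrough which indicates perturbed polyadenylation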
* hit, by the source's call; x = not tested or not shown.

SMILES	PfM18AAP inh	IDE cell inh	CaV13 FRET inh	ALR H2O2 inh	IDE act	PolyA inh
O=[N+]([O-])c1ccc(N2CCOCC2)cc1SCc1ccco1	31*	-5	-2	-5	-1	2
N#CC1=C2SCN(Cc3ccco3)CN2C(=O)CC1c1cccc2ccccc12 (stereo unspecified)	30*	4	-5	-6	-7	0
O=C(Cc1ccon1)c1ccc(O)cc1O	16	x	-19	-8	-3	-1
CCc1c(O)nc(SCC(=O)Nc2ccc(OC)cc2)n(C2CCCCC2)c1=O	-8	-1	-5	99*	-1	-8
CO/N=C/NC(=O)c1ccc([N+](=O)[O-])c(CS(=O)(=O)c2ccc(Cl)cc2)c1	3	4	x	100*	-3	21
COCCNC(=S)Nc1ccc([N+](=O)[O-])cc1C	6	-6	3	x	11	19
Cc1cccc(N2CCN(C(=O)Cn3nc(C)n4cccc4c3=O)CC2C)c1 (stereo unspecified)	1	-1	-11	91*	-3	2
CCOC(=O)c1ccc(NC(=O)CN2C(=O)CSC2=O)cc1	6	10	-3	100*	0	3
CC1=NN(C(N)=S)C(=O)C1N=Nc1ccc([N+](=O)[O-])cc1 (stereo unspecified)	4	-3	x	79*	1	14
Cc1cc([N+](=O)[O-])c(C)cc1-c1ccc(/C=N/n2cnnc2)o1	15	x	-2	-16	-1	-9
Cc1ccc(C)c(N(C(=O)c2ccco2)C(C(=O)NC2CCCC2)c2ccco2)c1 (stereo unspecified)	-5	1	-4	4	1	-16
Nc1ccc(N2CCN(CCCCN3C(=O)C4CCCN4C3=O)CC2)cc1 (stereo unspecified)	13	4	-5	99*	4	0
O=C(c1ccc2c(c1)OCCO2)N1CCN(Cc2ccccc2)CC1	0	1	-6	-10	9	4
COc1cscc1C(=O)O	-10	6	-5	-3	3	1
CCN(CC)CCn1c2c(c(SCC(=O)Nc3ccccc3Cl)nc1=O)CCCC2	x	-3	-7	-16	-3	11
OC(CNCc1ccccc1Cl)C(F)(F)F (stereo unspecified)	4	4	-1	-17	9	15
CCCc1nc(S(=O)(=O)Cc2ccc(Cl)cc2Cl)n[nH]1	-11	-3	-9	1	7	13
CCn1cnc2cc(NCc3ccc(N(C)C)cc3)ccc21	13	9	-3	98*	1	8
COC(=O)c1cc(NCc2c(F)cccc2Cl)ccc1N1CCOCC1	9	8	-5	99*	7	-13
CCn1c(=O)cc(SCC(=O)NCCCN2CCN(c3ccc(F)cc3)CC2)c2ccccc21	5	5	-6	96*	-4	-2
COc1ccc(NC(=S)N2CCC(N(C)CCN3CCOCC3)CC2)cc1Cl	4	1	-6	-1	-1	-5
O=C(CSc1ccccn1)c1ccc(F)cc1	9	0	x	9	4	-2
CCN(C(=O)CSC1=Nc2ccccc2C2CC=NN12)C1CCS(=O)(=O)C1 (stereo unspecified)	4	-2	-4	-4	-1	10
CCN(CC)CCCn1c2c(c(SCC(=O)Nc3ccc(F)c(F)c3)nc1=O)CCC2	x	-1	-6	98*	5	6
CCCN(C(=O)CCc1cn(CCC)c2ccccc12)c1ccc(N(C)c2ccccn2)cc1	x	x	-8	x	x	x
CCN(CC)C(=O)CSc1nc2c(sc(=S)n2-c2ccccc2)c(=O)n1-c1ccc(OC)cc1OC	26	3	-21	x	-6	26
Cc1ccc(/C(O)=C2\C(=O)C(=O)N(C)C2c2cccc([N+](=O)[O-])c2)cc1 (stereo unspecified)	-13	0	-5	2	7	0
O=C(O)Cn1c(=O)c2c3c(sc2n(Cc2ccc(Cl)cc2Cl)c1=O)CCCC3	2	x	-19	76*	4	-10
c1ccc(SCCN2CCN(c3ccccc3)CC2)cc1	4	-1	-19	98*	6	10
O=P(O)(OCc1ccccc1)OCc1ccccc1	x	-2	x	47	3	x
